This excerpt belongs to a sample that is enriched for hits.
IDE exosite inh = exo-site inhibitors of human IDE, primary screen, biochemical, fluorescence anisotropy, probe displacement; AID 1259349, 2017; 17,000 tested, 6.3% active; z-score at 20 µM; Insulin-degrading enzyme (Homo sapiens), P14735; purified IDE, FL-6b probe fluorescence polarization; hits give low values;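 active means z-score of -3 or lower, meaning strong loss of probe binding signal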;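 further: His-tagged human IDE residues 42-1019 made in E. coli with 30 nM FL-6b probe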
Active calls of the source: *.

SMILES | IDE exosite inh
O=C(O)[C@@H]1[C@@H](CO)[C@@H]2Cn3c(ccc(C4=CCCCC4)c3=O)[C@H]1N2C(=O)Cc1ccccn1 | 0.84
O=C(Cc1cccnc1)N1CCCCN2[C@@H](CO)[C@@H](c3ccc(C#CC4CCCC4)cc3)[C@@H]2C1 | 0.5
Cc1ccccc1-c1ccc([C@H]2[C@@H](CO)N3CCCCN(C(=O)Cc4ccccn4)C[C@H]23)cc1 | -14*
O=C(Cc1ccccn1)N1CCCCN2[C@H](CO)[C@H](c3ccc(-c4ccccc4F)cc3)[C@@H]2C1 | -4.2*
COc1ccc(C#Cc2ccc([C@@H]3[C@H]4CN(C(=O)Cc5ccncc5)CCCCN4[C@H]3CO)cc2)cc1 | -0.35
O=C(Cc1cccnc1)N1CCCCN2[C@H](C1)[C@@H](c1ccc(/C=C/c3ccccc3)cc1)[C@@H]2CO | -9.2*
COc1ccc(C#Cc2ccc([C@H]3[C@H]4CN(C(=O)Cc5cccnc5)CCCCN4[C@H]3CO)cc2)cc1 | -4*
OC[C@@H]1Nc2ccc(C#Cc3cccnc3)cc2[C@H]2NCC[C@@H]12 | -0.33
O=C(Cc1ccccc1)N1CCCCN2[C@H](C1)[C@H](c1ccc(C#Cc3ccccc3)cc1)[C@@H]2CO | -4.3*
O=C(Cc1ccccc1)N1CCCCN2[C@H](C1)[C@@H](c1ccc(C#Cc3ccccc3)cc1)[C@@H]2CO | -2.6
O=C(Cc1ccccc1)N1CC2(C1)[C@H](c1ccccc1)[C@@H](CO)N2Cc1cccc(Cl)c1 | -0.62
CC(C)CC#Cc1ccc([C@@H]2[C@H](CO)N3CCCCN(C(=O)Cc4ccccn4)C[C@@H]23)cc1 | 3.5
COc1ccc(-c2ccc([C@H]3[C@H]4CN(C(=O)Cc5ccccc5)CCCCN4[C@H]3CO)cc2)cc1 | 2.8
O=C1CNC[C@@H]2[C@@H](c3ccc(Br)cc3)[C@H](CO)N12 | 1.4
CCCC#Cc1ccc([C@@H]2[C@H](CO)N3CCCCN(C(=O)Cc4ccccn4)C[C@@H]23)cc1 | -2
O=C(Cc1ccccc1)N1CCCCN2[C@H](CO)[C@@H](c3ccc(-c4ccccc4)cc3)[C@@H]2C1 | 0.45
COc1cccc(-c2ccc([C@@H]3[C@H]4CN(C(=O)Cc5ccncc5)CCCCN4[C@H]3CO)cc2)c1 | -0.67
O=C(Cc1ccccc1)N1CCCCN2[C@@H](CO)[C@H](c3ccc(-c4ccccc4)cc3)[C@@H]2C1 | -0.0073
O=C(Cc1ccncc1)N1CCCCN2[C@H](C1)[C@H](c1ccc(C#Cc3ccccc3F)cc1)[C@@H]2CO | -1.2
O=C(Cc1ccccn1)N1CCCCN2[C@H](CO)[C@@H](c3ccc(-c4ccccc4)cc3)[C@@H]2C1 | -2.4
COc1ccc(-c2ccc([C@@H]3[C@H]4CN(C(=O)Cc5ccccc5)CCCCN4[C@H]3CO)cc2)cc1 | 3.5
C/C=C/c1ccc([C@H]2[C@H]3CN(C(=O)Cc4cccnc4)CCCCN3[C@H]2CO)cc1 | 1.2
CCCC#Cc1ccc([C@H]2[C@@H](CO)N3CCCCN(C(=O)Cc4ccccn4)C[C@@H]23)cc1 | 4
O=C(Cc1ccccn1)N1CCCCN2[C@@H](CO)[C@H](c3ccc(Br)cc3)[C@@H]2C1 | -0.37
O=C(Cc1ccccn1)N1CCCCN2[C@@H](CO)[C@H](c3ccc(-c4ccc(F)cc4)cc3)[C@@H]2C1 | 2.5
SMILES | IDE exosite inh
O=C(Cc1ccccn1)N1CCCCN2[C@@H](CO)[C@@H](c3ccc(-c4ccc(F)cc4)cc3)[C@@H]2C1 | 1.7
COc1ccc(C#Cc2ccc([C@H]3[C@@H](CO)N4CCCCN(C(=O)Cc5ccncc5)C[C@H]34)cc2)cc1 | 0.97
C/C=C/c1ccc(C2[C@@H]3CN(Cc4cccc(F)c4)C[C@H]2N3)cc1 (stereo partly specified) | 3.4
O=C(Cc1cccnc1)N1CCCCN2[C@@H](CO)[C@@H](c3ccc(/C=C/c4ccccc4)cc3)[C@@H]2C1 | -8.3*
COc1ccc(C#Cc2ccc([C@H]3[C@@H](CO)N4CCCCN(C(=O)Cc5cccnc5)C[C@H]34)cc2)cc1 | -1.3
O=C(Cc1cccnc1)N1CCCCN2[C@H](CO)[C@@H](c3ccc(C#CC4CCCC4)cc3)[C@H]2C1 | 1.5
C/C=C/c1ccc([C@H]2[C@H](CO)N3CCCCN(C(=O)Cc4cccnc4)C[C@@H]23)cc1 | -1.1
COc1ccc(-c2ccc([C@@H]3[C@@H](CO)N4CCCCN(C(=O)Cc5ccccc5)C[C@H]34)cc2)cc1 | 1.4
O=C(Cc1ccccn1)N1CCCCN2[C@H](C1)[C@@H](c1ccc(-c3ccc(F)cc3)cc1)[C@@H]2CO | 4.4
COc1ccc(C#Cc2ccc([C@H]3[C@@H](CO)N4CCCCN(C(=O)Cc5ccncc5)C[C@@H]34)cc2)cc1 | -4.8*
O=C(Cc1ccccc1)N1CCCCN2[C@H](C1)[C@@H](c1ccc(-c3ccccc3)cc1)[C@@H]2CO | 2.3
O=C(Cc1ccccn1)N1CCCCN2[C@H](CO)[C@H](c3ccc(Br)cc3)[C@H]2C1 | -0.15
O=C(Cc1cccnc1)N1CCCCN2[C@@H](CO)[C@H](c3ccc(C#CC4(O)CCCC4)cc3)[C@@H]2C1 | 1.4
O=C(Cc1ccccn1)N1CCCCN2[C@H](CO)[C@@H](c3ccc(-c4ccccc4F)cc3)[C@@H]2C1 | -4.7*
C[C@@H]1CN([C@@H](C)CO)C(=O)CCCn2cc(nn2)CO[C@@H]1CN(C)C(=O)Oc1ccc2ccccc2c1 | -0.27
COc1ccc(C#Cc2ccc([C@@H]3[C@@H](CO)N4CCCCN(C(=O)Cc5cccnc5)C[C@@H]34)cc2)cc1 | 2.7
COc1ccc(C#Cc2ccc([C@@H]3[C@@H](CO)N4CCCCN(C(=O)Cc5ccncc5)C[C@@H]34)cc2)cc1 | 0.35
COc1ccc(C#Cc2ccc([C@@H]3[C@H]4CN(C(=O)Cc5cccnc5)CCCCN4[C@H]3CO)cc2)cc1 | 4.2
C/C=C/c1ccc(C2[C@@H]3CN(C(C)=O)C[C@H]2N3)cc1 (stereo partly specified) | 2.4
O=C(Cc1ccccn1)N1CCCCN2[C@H](C1)[C@@H](c1ccc(Br)cc1)[C@@H]2CO | -0.067
COc1ccc(C#Cc2ccc([C@H]3[C@H]4CN(C(=O)Cc5ccncc5)CCCCN4[C@H]3CO)cc2)cc1 | -3.5*
O=C(Cc1ccccn1)N1CCCCN2[C@H](C1)[C@H](c1ccc(-c3ccc(F)cc3)cc1)[C@@H]2CO | 1.3
COc1ccc(-c2ccc([C@@H]3[C@H](CO)N4CCCCN(C(=O)Cc5ccncc5)C[C@@H]34)cc2)cc1 | -2.3
CC(C)CC#Cc1ccc([C@H]2[C@@H](CO)N3CCCCN(C(=O)Cc4ccccn4)C[C@H]23)cc1 | 2.8
O=C(Cc1ccccn1)N1CCCCN2[C@H](CO)[C@H](c3ccc(C#Cc4ccccc4)cc3)[C@@H]2C1 | -5.2*
Cc1ccccc1-c1ccc([C@@H]2[C@H](CO)N3CCCCN(C(=O)Cc4ccccn4)C[C@@H]23)cc1 | -16*
O=C(Cc1ccncc1)N1CCCCN2[C@H](CO)[C@@H](c3ccc(C#CC4(O)CCCC4)cc3)[C@@H]2C1 | 0.2
COc1ccc(C#Cc2ccc([C@@H]3[C@@H](CO)N4CCCCN(C(=O)Cc5ccccc5)C[C@@H]34)cc2)cc1 | 1.5
O=C(Cc1ccccc1)N1CC2(C1)[C@H](c1ccccc1)[C@H](CO)N2Cc1cccc(Cl)c1 | -1.7
C/C=C/c1ccc([C@H]2[C@@H](CO)N3CCCCN(C(=O)Cc4cccnc4)C[C@H]23)cc1 | -0.57

Compound activity from PubChem BioAssay.
